# In PubChem BioAssay AID2685 (National Center for Advancing Translational Sciences (NCATS), 2010):
# Out of some 320,000 compounds screened, about 2,100 (0.66%) were called active. Roughly 53% stayed inconclusive and do not appear here. Calls follow the shape of the dose curve; as a rule, active = well fitted inhibition curve with a large enough effect in the signal ratio, with a control signal flat (not every such curve was filed as active); inconclusive = small, poorly fitted or top-dose-only effect, or effect the other way, or a change in a side signal; inactive = flat fitted curve, though single readings scatter; the % refers to the signal ratio. What follows is part of a selection rich in actives, with near analogues and random picks from the rest.
# Assay: qHTS Assay for Lipid Storage Modulators in Drosophila S3 Cells;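 as to cell number change: cells counted by Cell Tracker Red CMTPX staining in the red channel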; as to lipid storage change, negative = inhibition: % is scaled to controls: 0 for no effect and ±100 for the full control effect
# Conditions: BODIPY lipid droplet fluorescence, 18-24 h, cells fed with added oleic acid; cell number change: measured here: cell count max response; series mostly up to 46.1 µM; lipid storage change, negative = inhibition: at the top concentration
# Outline: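 Drosophila S3 cells loaded with oleic acid (400 uM, as added) and compounds at several concentrations; lipid droplets imaged by 488-nm laser-scanning cytometry, 500–530 nm intensity and object ratio to cell channel. Percent activity normalized to 20 uM Triacsin C.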
# Potency is read from the fitted curve at half-maximal effect.
Compound,"lipid storage change, negative = inhibition",cell number change [%],Potency,outcome
CCOc1cc(N2CCOCC2)c(OCC)cc1NC(=O)CSc1n[nH]c(N)n1,10.3% (inactive),21.7,–,–
CC(=O)NC(=S)Nc1ccc(NC(=S)NC(=O)/C=C/c2ccco2)cc1,8.43% (inactive),15.8,–,–
COc1ccccc1-n1cnnc1SCC(=O)N1CCOCC1,–,-10.4,0.0146 µM (active),–
Cc1cc(C)c2nc(NC3=NCN(CCN4CCOCC4)CN3)nc(C)c2c1,–,3.72,25.9 µM (active),–
CCOC(=O)c1sc(NC(=O)c2cccs2)nc1C,-6.52% (inactive),7.32,–,–
CCCCCCCCOC(=O)CCn1[nH]c(=O)c2ccccc2c1=O,11.7% (inactive),-16.3,–,–
CC(=O)c1nn(-c2cccc(Br)c2)cc1C(=O)c1ccccc1,18.9% (inactive),-13.8,–,–
CC(=O)Nc1nc2cc([N+](=O)[O-])ccc2s1,5.34% (inactive),-7.82,–,–
Oc1cccc(/C=N/Nc2ccc(Cl)nn2)c1,9.73% (inactive),0.54,–,–
O=C(CCN1CCc2ccccc2C1)Nc1ccc(F)c(F)c1,14.2% (inactive),–,–,–
O=C(C(c1ccccc1)c1ccccc1)N1CCN(CC(O)COc2ccccc2)CC1 (stereo unspecified),–,-10.2,4.61 µM (active),–
O=C(NC1CC1)c1cc(-c2ccccn2)nc2ccccc12,5.07% (inactive),-1.09,–,–
CCc1ccc(N(CC(=O)NC(C)(C)C)C(=O)CCC(=O)Nc2ccccn2)cc1,-5.7% (inactive),19.3,–,–
COc1cc(-c2nc(C(=O)NC3CCCCC3)cc3c2[nH]c2ccccc23)cc(OC)c1OC,–,13.2,13 µM (active),–
CCN(CC)C1CCN(Cc2cn[nH]c2-c2ccc(OC)c(F)c2)C1 (stereo unspecified),5.24% (inactive),7.18,–,–
CCc1n[nH]c(=S)n1/N=C/c1ccc(N(CC)CC)cc1,18.9% (inactive),-4.64,–,–
O=C(O)c1cnn(-c2ccccc2)c1-c1ccncc1,–,–,–,inactive
CC(C)(C)OC(=O)N1CCN(c2ccc(NC(=O)c3ccco3)cc2)CC1,–,4.03,3.26 µM (active),–
CN(CCCCOc1ccc(F)cc1)Cc1ccccc1,13.9% (inactive),9.09,–,–
Cc1cc(C)cc(NC(=O)/C=C/c2ccc([N+](=O)[O-])s2)c1,-0.708% (inactive),-13.6,–,–

Compound,"lipid storage change, negative = inhibition",cell number change [%],Potency,outcome
CCOc1ccc(NC(=O)C2CCCN(S(=O)(=O)c3ccc4[nH]c(=O)ccc4c3)C2)cc1 (stereo unspecified),–,23.6,20.6 µM (active),–
O=C(Nc1nc2ccc(F)cc2s1)c1ccc(N2CCCC2=O)cc1,-0.195% (inactive),-14.4,–,–
Cc1ccc(-n2c3c(c(=O)[nH]c2=O)C(C(F)(F)F)(C(F)(F)F)NC(=O)N3)cc1,-27.1% (inactive),7.3,–,–
CCCOc1ccccc1C(=O)N(Cc1ccco1)C1CCS(=O)(=O)C1 (stereo unspecified),-5.58% (inactive),-17.8,–,–
Cc1cccc(OCc2cc(-c3ccccc3)no2)c1C,26% (inactive),19.4,–,–
COc1ccc(CCNS(=O)(=O)c2ccc(Br)cc2)cc1OC,10.6% (inactive),-6.93,–,–
CSc1ccc(C(=O)C2CCCN(C(=O)c3cc4cc(F)ccc4[nH]3)C2)cc1 (stereo unspecified),–,18.3,–,inactive
COc1cc(OC)cc(C(=O)OCC(=O)Nc2sccc2C(N)=O)c1,-18.4% (inactive),2.18,–,–
CC1CN(c2ccc([N+](=O)[O-])cc2F)CCN1C(=O)c1ccco1 (stereo unspecified),15.3% (inactive),-3.23,–,–
CCOc1cccc(OCCCCN2CCCCC2)c1,10.3% (inactive),-2.06,–,–
COc1ccccc1CCC(=O)OCC(=O)Nc1cc(C)nn1-c1ccccc1,–,9.67,–,inactive
CCC(C)NC(=O)C1c2ccccc2C(=O)N1Cc1cc(OC)ccc1OC (stereo unspecified),6.59% (inactive),8.31,–,–
Cc1cccc(-n2cc(-c3ccccc3)c3c(N4CCOCC4)ncnc32)c1,8.58% (inactive),18.2,–,–
COc1ccc(-c2cc(CNC(C)=O)on2)cc1,10.5% (inactive),0.804,–,–
Cc1[nH]n(-c2ccccc2)c(=O)c1N=Nc1ccccc1C(=O)N1CCOCC1,12.8% (inactive),-24.3,–,–
COC(=O)[C@@H](NC(=O)NC1CCCCC1C)C(C)C (stereo partly specified),11.5% (inactive),5.72,–,–
CC12CCC(=O)N1C(C(=O)NNC(=O)c1ccc(Cl)cc1)CS2 (stereo unspecified),-23.9% (inactive),25.5,–,–
COc1cc(/C=N/NC(=O)c2ccc(CN3C(=O)c4cccc5cccc3c45)cc2)cc(OC)c1O,–,-19.2,3.26 µM (active),–
CCc1ccccc1NC(=O)CN(c1ccc(OC)cc1OC)S(=O)(=O)c1ccccc1,–,-14.4,2.91 µM (active),–
COc1cc(C(=O)NC2CC(C)(C)Cc3c2cnn3-c2ccccc2)cc(OC)c1OC (stereo unspecified),–,9.79,–,inactive

Compound,"lipid storage change, negative = inhibition",cell number change [%],Potency,outcome
COCCN1C(=O)C(O)=C(C(=O)c2ccco2)C1c1cccc(Oc2ccccc2)c1 (stereo unspecified),3.16% (inactive),11.9,–,–
Nc1c(C(=O)Nc2ccc(S(=O)(=O)N3CCCC3)cc2)sc2nc3cc4c(cc3cc12)CCC4,-10.7% (inactive),6.36,–,–
O=C(CNc1cccc(S(=O)(=O)N2CCCC2)c1)Nc1cccc(Br)c1,12.9% (inactive),14.3,–,–
COc1ccc(NC(=O)CSc2nncs2)cc1S(N)(=O)=O,-14% (inactive),–,–,–
Cc1ccc(N(CC(O)CN(C)C)S(=O)(=O)c2ccccc2)cc1 (stereo unspecified),–,1.33,5.17 µM (active),–
Cc1ccc(S(=O)(=O)Nc2ccc(-n3cnnn3)cc2)cc1,–,12.5,–,inactive
Cc1ccc(-c2csc3ncnc(SCC(=O)NCc4ccc5c(c4)OCO5)c23)cc1,4.42% (inactive),-1.52,–,–
O=C(NCCN1C(=O)S/C(=C/c2cccnc2)C1=O)c1cccs1,–,-5.78,2.31 µM (active),–
CCC(CC)NC(=O)C1CC(=O)N(CCc2ccc(F)cc2)C1 (stereo unspecified),–,–,–,inactive
CC(=O)Nc1cc(C(F)(F)F)ccc1N1CCOCC1,1.01% (inactive),3.32,–,–
COc1cc(S(=O)(=O)NCc2ccccc2)ccc1F,-1.58% (inactive),6.61,–,–
Cc1cccn2c(=O)c3cc(C(N)=S)c(=N)n(CCCN4CCOCC4)c3nc12,11% (inactive),–,–,–
Cc1onc(-c2ccccc2Cl)c1C(=O)Oc1cc(N)n(S(=O)(=O)c2ccc(F)cc2)n1,-2.64% (inactive),-4.68,–,–
COc1cccc(-c2ccc3c(c2)S(=O)(=O)c2cccc(C(=O)O)c2C3=O)c1OC,–,–,0.651 µM (active),–
COc1ccc(NS(=O)(=O)c2ccc(C(=O)OC(C)C(=O)N3CCOCC3)cc2)cc1 (stereo unspecified),-17.5% (inactive),-5.78,–,–
COc1ccc(CCNC(=O)Cn2cccc2C(=O)c2ccccc2C)cc1OC,–,-20.4,20.6 µM (active),–
COc1ccccc1Nc1nnc(SCC(=O)NC2CC2)s1,2.29% (inactive),-14.3,–,–
Cc1c(Cl)cccc1NC(=O)CCCCCN1C(=O)CCC1=O,–,–,–,inactive
NS(=O)(=O)c1cccc(NS(=O)(=O)c2ccc3ccccc3c2)c1,–,-9.72,–,inactive
